The structures appear in SMILES notation. Inconclusive results are not listed. Entries that show only a call come without a potency. Unmarked numbers belong to inactive results. Calls of active or inactive are those of the source. Calls follow the shape of the full dose curve.

A short description of this assay: p53 small molecule agonists, cell-based qHTS assay with human liver microsomes: qHTS cell viability counter screen (AID 1963579). Also: nearly all actives have a fitted effect of over 45% in size. The conditions noted are these: p53RE-bla HCT-116 viability, ATP luminescence, 16 h, HLM; series mostly up to 66 µM. The text has this:
National Center for Advancing Translational Sciences [NCATS]
Division of Preclinical Innovation [DPI]
U.S. Environmental Protection Agency [EPA]
National Institutes of Environmental Health Sciences [NIEHS]
National Toxicology Program [NTP]
U.S. Food and Drug Administration [FDA]
p53, a tumor suppressor protein, is activated following cellular insult, including DNA damage and other cellular stresses. The activation of p53 regulates cell fate by inducing DNA repair, cell cycle arrest, apoptosis, or cellular senescence. The activation of p53, therefore, is a good indicator of DNA damage and other cellular stresses. […] The activation of the reporter gene under culture conditions can be detected by fluorescence intensity. This cell line was used to screen the Tox21 10K compound library in the condition of presence of human liver microsomes and to identify agonists that activate the p53 signaling pathway after in vitro metabolic activation (Ooka et al., Archive of Toxicology 96:1975-1987, 2022).
Tox21 Assay Protocol Summary:
The p53RE-bla cells were dispensed at 4,000cells/3ul/well in 1536-well black-clear bottom plates. After the assay plates were incubated at 37 C, 5% CO2 incubator for 5 hours, 23 nL of compounds dissolved in DMSO, positive controls or DMSO only was transferred to the assay plate. Following compound addition, 3 uL of human liver microsomes (XenoTech, Kansas City, KS) at final concentration of 0.5 mg/mL and 1uL of B-Nicotinamide adenine dinucleotide 2'-phosphate (NADPH) at final concentration of 0.5 mg/mL were transferred to the assay plate. The plates were incubated at 37 C for 16 hours. 1 uL of LiveBLAzer detection mixture was added to each well and the plates were incubated at room temperature in the dark for 2 h. Fluorescence intensity at 460 and 530 nm emission and 405 nm excitation were measured by an Envision plate reader. For cell viability readout that measures cytotoxicity, 4 ul/well of CellTiter-Glo reagent was added into the assay plates using a Flying Reagent Dispenser. After 30 min incubation at room temperature, the luminescence intensity in the plates was measured using a ViewLux plate reader.
For `Cc1nc2ccccn2c(=O)c1CCN1CCC(C(=O)c2ccc(F)cc2)CC1`, the Potency entry was “inactive”. `CCCCCCCCCOC(=O)c1ccccc1C(=O)OCCCCCCCCC`: the Potency entry is “inactive”. Still for that read-out and setting: as for `Cc1ccc(OC(=O)c2ccccc2O)cc1`, the entry is “inactive”.

Regarding `CN1CCN(N)CC1`, the Potency entry is “inactive”. Consider `COc1ncnc(NS(=O)(=O)c2ccc(N)cc2)c1OC`, for which the Potency entry is “inactive”. On the same count and under the same terms, as for `O=C(O)CCC(=O)c1ccc(-c2ccccc2)cc1`, the entry is “inactive”; as for `C=COCC1CCC(COC=C)CC1` (stereo not given), “inactive”; as for `NC(=O)c1cn(Cc2c(F)cccc2F)nn1`, “inactive”. `CCCCCCOC(=O)C(C)C`: the Potency result was “inactive”.

As for `Cc1nc(C)nc(N2C[C@@H](C)N(c3ccnc([C@@H](C)O)n3)[C@@H](C)C2)n1`, the Potency result is “inactive”. In the case of `Cc1ccc(-n2nc(C(C)(C)C)cc2NC(=O)Nc2ccc(OCCN3CCOCC3)c3ccccc23)cc1`, the Potency result is “inactive”.

On to `O=C(O)Cc1cn(-c2ccccc2)nc1-c1ccc(Cl)cc1`, for which the Potency entry was “inactive”. Take `CCCCCCCC(C)=O`: the Potency result is “inactive”.

Regarding `CN(C)C/C=C(/c1ccc(Br)cc1)c1cccnc1`, the Potency entry was “inactive”. Regarding `CC(C)(C)NSc1nc2ccccc2s1`, the Potency result was “inactive”.

In the case of `COC(=O)NN`, the Potency result is “inactive”. As for `CN1C[C@@H]2C[C@H]1CN2c1cc2c(cc1F)c(=O)c(C(=O)O)cn2C1CC1`, the activity change, negative = cytotoxicity was 13.7% [at 13.5 µM]. Turning to `CCCCCCOC(=O)CCC`, the Potency result was “inactive”.

For the compound `CCOC(=O)c1cnc2c(cnn2CC)c1NN=C(C)C`, the Potency result was “inactive”. Take `CCCCCCCCc1ccc(S(=O)(=O)O)cc1`: the Potency entry is “inactive”.

With `CCCCCCCCCCCCC`, the Potency result is “inactive”. The same measure, in the same setting: with `CCC1(C)C(=O)N(Cl)C(=O)N1Cl` (stereo not given) the entry was “inactive”. With `Nc1nc2c(ncn2COCCO)c(=O)[nH]1`, the Potency result is “inactive”. For the compound `CC[C@H](NC(C)C)[C@H](O)c1ccc(O)c2[nH]c(=O)ccc12`, the Potency result is “inactive”. Regarding `COC(=O)c1ccc(I)cc1S(=O)(=O)NC(=O)Nc1nc(C)nc(OC)n1`, the Potency entry is “inactive”.

With `CO[C@@H]1[C@@H](OC(N)=O)[C@@H](O)[C@H](Oc2ccc3c(O)c(NC(=O)c4ccc(O)c(CC=C(C)C)c4)c(=O)oc3c2C)OC1(C)C`, the Potency entry is “inactive”. As to `CC(C)OC(=O)c1ccccc1`, the Potency result is “inactive”.

Turning to `CC[N+](CC)(CC)CCOc1cccc(OCC[N+](CC)(CC)CC)c1OCC[N+](CC)(CC)CC`, the Potency result is “inactive”.

With `O=C(OC1C[C@H]2CC[C@@H](C1)[N+]21CCCC1)C(O)(c1ccccc1)c1ccccc1` (stereo not given in full), the Potency entry is “inactive”. Take `CCC(CC)(CC(=O)Nc1cccc(/C=C/c2nc(C3CCC3)cs2)c1)C(=O)O`: the Potency entry was “inactive”. In the case of `CCN(CC)CCc1nc(-c2ccccc2)no1`, the Potency entry was “inactive”. Regarding `O=C1OC(=O)C2C3C=CC(C3)C12` (stereo not given), the Potency entry is “inactive”. Regarding `N#CCc1ccc(Cl)cc1Cl`, the Potency entry was “inactive”. Regarding `CN(C)CCN1C(=O)c2ccccc2N(C)c2ccccc21`, the Potency entry is “inactive”. Turning to `CC(=O)C1C(=O)C=C(C)OC1=O` (stereo not given), the Potency result is “inactive”. As for `O=CNNC=O`, the Potency entry is “inactive”. The same measure, in the same setting: with `C1CCN2C[C@@H]3C[C@@H](CN4CCCC[C@@H]34)[C@H]2C1` the entry was “inactive”; with `CCCCCCC`, “inactive”. Regarding `N#Cc1ccc(CC(=O)c2cccc(C(F)(F)F)c2)cc1`, the Potency entry was “inactive”. Turning to `O=C1c2ccccc2C(=O)C1c1ccccc1`, the Potency result was “inactive”.

(Values after PubChem BioAssay (Tox21).)
